Results filed as inconclusive are left out. Activity calls are given as the source filed them. The call rests on the fitted dose curve; in most records, active means well fitted inhibition curve with a large enough effect; inconclusive means small, poorly fitted or top-dose-only effect, or effect the other way; inactive means flat fitted curve, though single readings scatter.
Target: Ubiquitin carboxyl-terminal hydrolase 2 (Homo sapiens) (UniProt O75604)
Experiment: Confirmation Assay for Inhibitors of Ubiquitin-specific Protease USP2a Using CHOP2 as the Reporter; further: nearly all actives have a fitted effect of over 55% in size
Conditions: USP2 core, Ub-CHOP2 coupled reporter fluorescence; series mostly up to 38.3 µM
How it was run: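 USP2 core (10 nM final) was preincubated with compound for 30 min at RT in Tris-HCl pH 8.0, CaCl2, beta-mercaptoethanol, CHAPS. Ub-CHOP2 and reporter substrate (25 nM final each) were added, and fluorescence (Ex 485/Em 531 nm) was read after 60 min.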

Sequence of Ubiquitin carboxyl-terminal hydrolase 2 (Homo sapiens) (O75604 whole entry, looked up): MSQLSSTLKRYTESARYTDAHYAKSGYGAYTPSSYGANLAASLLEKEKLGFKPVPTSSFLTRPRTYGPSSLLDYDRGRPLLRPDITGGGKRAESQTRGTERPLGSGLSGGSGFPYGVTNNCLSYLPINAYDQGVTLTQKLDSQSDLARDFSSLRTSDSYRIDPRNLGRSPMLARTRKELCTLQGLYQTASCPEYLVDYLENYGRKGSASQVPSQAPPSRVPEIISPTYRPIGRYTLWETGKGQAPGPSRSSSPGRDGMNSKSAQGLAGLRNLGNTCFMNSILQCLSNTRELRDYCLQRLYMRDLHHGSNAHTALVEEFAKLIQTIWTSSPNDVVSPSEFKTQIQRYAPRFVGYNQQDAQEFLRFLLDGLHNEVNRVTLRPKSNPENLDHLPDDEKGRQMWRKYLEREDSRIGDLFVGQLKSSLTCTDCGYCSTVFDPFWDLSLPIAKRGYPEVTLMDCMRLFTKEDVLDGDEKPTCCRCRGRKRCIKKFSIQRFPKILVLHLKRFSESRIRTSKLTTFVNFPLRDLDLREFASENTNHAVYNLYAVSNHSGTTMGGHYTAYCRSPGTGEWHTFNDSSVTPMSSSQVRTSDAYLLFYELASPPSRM

Potency, inactive:
CNc1sc(C(=O)c2ccc(F)cc2)c(N)c1-c1nc2ccccc2s1
COCCN1Cc2cccc(C(=O)N3CCN(c4cc(C)ccc4C)CC3)c2C1=O
CCOc1ccccc1C(=O)NC1CC2CCCC(C1)N2C1CC1 (centres undefined)
O=C1CC(c2ccc(Cl)cc2)SC(N(c2ccccc2)c2ccccc2)=N1 (centres undefined)

Source: PubChem BioAssay AID493168 (National Center for Advancing Translational Sciences (NCATS), 2011)
